G9a inh – G9a (human) methyltransferase inhibition; G9a H3K9 monomethylation, AlphaScreen, 2 h; Potency, µM (top dose mostly 102 µM), for inactives: at the highest dose activity, negative = inhibition, usual class: inhibitors; Q96KQ7; actives 8.8% (n = 350,000); note: % is set by controls: 0 for no effect and ±100 for the full control effect; nearly all actives have a fitted effect of over 75% in size
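Chemiluminescent proximity detection of H3K9 monomethylation, read after 10 min bead incubation in the dark. Reaction: 20 nM G9a, 500 nM biotin-H3K9 peptide, 20 uM SAM cofactor, 2 h, room temperature, following 15 min enzyme-compound preincubation.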
Sfp inh – inhibitors of Bacillus subtilis Sfp phosphopantetheinyl transferase | Potency, µM, inactives show largest response in the series, negative = inhibition, hits mostly inhibitors | Biochemical Sfp PPTase activity, qHTS | actives 3.5% (n = 310,000) | Q9F4F7;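 note: the enzyme is Sfp with the accession as filed and its product quenches rhodamine fluorescence; 0% = enzyme reaction without inhibitor and -100% = no enzyme wells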
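With Hepes-Na pH 7.6 buffer containing 10 mM MgCl2, Sfp (15 nM) modified BHQ-2-YbbR (12.5 uM) using rhodamine-CoA (5 uM). Two reads 30 minutes apart at 525/598 nm yielded each well's rate.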
HP1b binding inh – HP1-beta chromodomain-methylated histone interaction inhibition. Potency, µM (doses to about 114 µM), inactives show at the highest dose activity change, negative = inhibition, actives largely listed as inhibitors. actives 0.56% (n = 390,000). AlphaScreen HP1-beta / biotin-H3K9me3 peptide binding. P83916; note: nearly all actives have a fitted effect of over 70% in size
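Compound inhibition of the preformed complex between 50 nM HP1-beta and 50 nM biotinylated H3K9me3 peptide was read by AlphaScreen. Buffer was PBS pH 7.4 with 0.01% Tween-20. Incubations ran 30 min at room temperature, with 10 ug/mL donor/acceptor beads.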
JMJD2A Tudor – JMJD2A Tudor domain (human) inhibition. Potency, µM (titrated, usually from 114 µM), inactives show top-dose activity change, negative = inhibition, usual class: inhibitors. actives 4.4% (n = 390,000). AlphaScreen JMJD2A-Tudor / H3K4me3 peptide binding; note: % is set by controls: 0 for no effect and ±100 for the full control effect; nearly all actives have a fitted effect of over 50% in size
BAZ2B inh – BAZ2B (human) inhibition; Q9UIF8; AlphaScreen BAZ2B-H3K14Ac peptide displacement; Potency, µM (doses to about 114 µM), without a hit: at the highest dose activity change, negative = inhibition, usual class: inhibitors; actives 4.4% (n = 360,000); AID 504333; note: % is set by controls: 0 for no effect and ±100 for the full control effect; nearly all actives have a fitted effect of over 60% in size
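BAZ2B 50 nM plus b-H3(5-23)K14Ac 50 nM, PBS pH 7.4/0.01% Tween-20, 30 min RT; compound added (max 110 uM), 30 min RT; streptavidin donor/Ni-chelate acceptor beads 10 ug/mL final, 20 min dark; AlphaScreen read.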
L3MBTL1 inh – blocks human L3MBTL1; actives 0.66% (n = 230,000); Potency, µM (top dose mostly 57.1 µM), without a hit: at the highest dose activity, negative = inhibition, hits mostly inhibitors; AID 485360; AlphaScreen L3MBTL1–H3K9me1 peptide binding; Q9Y468; note: % is set by controls: 0 for no effect and ±100 for the full control effect; nearly all actives have a fitted effect of over 60% in size
Target sequence (Q9Y468 whole entry, looked up): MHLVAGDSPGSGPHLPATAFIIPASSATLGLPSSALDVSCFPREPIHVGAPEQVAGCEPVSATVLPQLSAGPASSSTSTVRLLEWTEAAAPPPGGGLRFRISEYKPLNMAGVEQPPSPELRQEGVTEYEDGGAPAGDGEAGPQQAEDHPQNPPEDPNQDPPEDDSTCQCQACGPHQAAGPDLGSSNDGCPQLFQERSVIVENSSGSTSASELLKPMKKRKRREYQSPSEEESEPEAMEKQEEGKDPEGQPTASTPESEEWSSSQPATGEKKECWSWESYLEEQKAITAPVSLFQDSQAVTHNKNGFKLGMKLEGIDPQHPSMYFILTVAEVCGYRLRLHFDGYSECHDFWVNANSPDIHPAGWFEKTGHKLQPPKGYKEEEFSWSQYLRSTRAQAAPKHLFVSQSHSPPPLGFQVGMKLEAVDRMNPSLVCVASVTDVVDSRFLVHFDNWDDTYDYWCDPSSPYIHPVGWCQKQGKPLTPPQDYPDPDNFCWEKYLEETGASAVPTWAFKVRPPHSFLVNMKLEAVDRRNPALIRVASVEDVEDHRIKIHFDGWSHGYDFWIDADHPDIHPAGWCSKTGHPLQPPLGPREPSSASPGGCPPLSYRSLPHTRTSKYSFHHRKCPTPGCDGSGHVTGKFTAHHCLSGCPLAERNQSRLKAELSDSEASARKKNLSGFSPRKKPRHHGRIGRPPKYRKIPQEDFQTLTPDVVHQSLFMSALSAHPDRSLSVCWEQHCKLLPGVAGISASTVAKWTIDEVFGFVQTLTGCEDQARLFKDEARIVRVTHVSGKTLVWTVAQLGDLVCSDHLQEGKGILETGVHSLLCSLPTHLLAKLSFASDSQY
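L3MBTL1 (50 nM) pre-complexed 30 min with biotinylated H3(1-15)K9me1 peptide (75 nM), then compounds added for 30 min at room temperature; AlphaScreen streptavidin donor/nickel chelate acceptor beads (10 ug/mL final) read after 30 min dark incubation.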
Starred values were filed as active, the others as inactive; ? = inconclusive; · = no result given; [ ] = remark or other dose. Shown are actives, neighbours in structure and some others; about 12% of the full set was active somewhere. Calls come from the whole dose curve; as a rule, active = well fitted curve in the direction sought with a large enough effect; inconclusive = small, poorly fitted or top-dose-only effect, or another doubt; inactive = no such curve, though single readings can be large; an effect the other way counts as inactive or inconclusive. Potency is the fitted concentration of half-maximal effect.

SMILES	G9a inh	Sfp inh	HP1b binding inh	JMJD2A Tudor	BAZ2B inh	L3MBTL1 inh
c1ccc(NC2=Nc3cccc4cccc2c34)cc1	25µM*	2%	-14%	-13%[57.1 µM]	?	·
CC1=C(C#N)C(=O)NC(=O)/C1=C\c1ccc(-c2ccc(C)cc2[N+](=O)[O-])o1	18µM*	50µM*	?	32µM*	45µM*	25µM*
CCOC(=O)/C(N=Nc1sc(C(=O)OCC)c(C)c1C(=O)OCC)=C(\C)O	-9%[59 µM]	-1%	·	·	-10%	-4%
CCOCCCn1c(=S)[nH]c2cc(C(=O)NCCc3ccc(OC)c(OC)c3)ccc2c1=O	·	-9%	53%	3%	-1%	·
NC(=O)CSc1oc(-c2ccco2)nc1S(=O)(=O)c1ccc(Cl)cc1	32µM*	-2%	11%	-19%	-25%	·
CCCOc1ccc(C(=O)NNC(=S)NC(=O)c2cccs2)cc1	?	28%	-12%[57 µM]	?	-26%	·
CC(C)(C)C(=O)Nc1ccc2nc(SCCOc3ccccc3Cl)sc2c1	48%[59 µM]	·	99%	14%	1%	·
CCN1C(=O)CCCc2ccccc21	-43%	6%	35%	-1%	-14%	8%
COc1ccc(C(CCN2CCN(c3ccccc3)CC2)c2c(O)cc(OC)cc2OC)cc1 (configuration not stated)	3%[12.7 µM]	1%	-23%	16µM*	28µM*	·
Cn1ncc2c(=S)nc(Cl)[nH]c21	·	·	-36%	22µM*	·	·
CCc1ccc(-c2c(C)sc(NC(C)=O)c2C(N)=O)cc1	11µM*	50µM*	-34%	?	-8%	-3%
c1ccc(-c2nnc(CN3CCN(c4ccccn4)CC3)o2)cc1	6%[59 µM]	·	19%	-19%	-3%	·
O=C(CC1C(=O)NCCN1Cc1ccccc1C(F)(F)F)NC1CCCCCC1 (configuration not stated)	45µM*	-4%	50%	-23%	-8%[57.1 µM]	·
CCOC(=O)c1c(NC(=O)c2nc(S(C)(=O)=O)ncc2Cl)sc(C(C)=O)c1C	6%[59 µM]	·	-23%	-4%	1%	·
Cc1ccc(-c2ccc(CCC(=O)O)n2Cc2ccco2)cc1	50µM*	-18%	-6%	?	?	·
COc1ccc(Br)cc1Cn1nnc(C(=O)Nc2cccc(SC)c2)c1N	-6%[59 µM]	·	22%	-15%	-23%	·
N#C/C(=C\c1ccccc1OCc1ccc(C(=O)O)cc1)C(=O)Nc1ccc(O)cc1	50µM*	-13%	?	-11%[11.4 µM]	-33%	·
Cc1sc(NC(=O)C2CCCCC2C(=O)O)c(C(N)=O)c1-c1ccccc1 (configuration not stated)	35µM*	2%	-9%	-16%	-2%	-3%
COc1cc(O)c(C(CC(=O)N2CCCCC2)c2ccc(N(C)C)cc2)c(OC)c1 (configuration not stated)	?	-10%	-38%	50µM*	?	·
O=C(O)C1C2C=CC(C3CC23)C1C(=O)N1CCc2ccccc21 (configuration not stated)	79µM*	?	-28%	20µM*	-6%	-4%
COc1ccc(-n2c(=O)c3c4c(sc3n(Cc3c(F)cccc3Cl)c2=O)CN(C(C)=O)CC4)cc1OC	1%[59 µM]	·	24%	-12%	1%	·
CCOc1ccc2c(O)csc2c1	?	50µM*	-11%	?	-11%	-7%
CCNC(=S)N1CCN(Cc2ccccc2)CC1	16µM*	-23%	?	8.9µM*	50µM*	17%

Screening data (PubChem)
